In PubChem BioAssay one finds composite z-score and z-score data, which are given here for 15 compounds.

Molecules are shown by their SMILES. Activity calls are given as the source filed them. Unless noted, how the calls were made is not given here.

The test system of test [1] is XIP peptide (Xip251-270) binding. The experiment in a line: small-molecule binders of XIP peptide, primary screen, biochemical, small-molecule microarray, fluorescence 635/667 nm, 0.1 µg/mL protein (AID 1182). The following applies: fluorescent protein binding, 635 nm, higher = more signal, called active from +8 up or from −8 down.
Test [2] relates to XIP peptide (Xip251-270). The test can be described thus: small-molecule binders of XIP peptide, primary screen, biochemical, small-molecule microarray, fluorescence 635/667 nm, 0.5 µg/mL protein (AID 1183). The following applies: small-molecule microarray binding, fluorescence 635 nm; higher = more signal.
Test [3] in a line: Plasmodium falciparum growth inhibition, primary screen, strain 3D7, DAPI fluorescence, 100 nL (AID 1184).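 Further: parasites grown inside human red blood cells in medium with human serum.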 The settings on record: P. falciparum 3D7 growth, 3 d, higher = more signal.
The target in test [4] is Homeobox protein Hox-A13 (Mus musculus) (UniProt Q62424). The experiment in a line: inhibitors of HoxA13-DNA binding, primary screen, biochemical, fluorescence polarization, labeled oligonucleotide (AID 1185). The following applies: 15 min, higher = more signal, called active from +8 up or from −8 down. A general note: Fluorescence polarisation rises when a labelled molecule tumbles more slowly, as on binding a larger partner.

The nature of test [5]: inhibitors of hydroxyurea-induced Chk1 phosphorylation, primary screen, imaging, HeLa, phospho-Chk1 antibody, percent positive cells (AID 1186). The following applies: hydroxyurea-induced phospho-Chk1 immunofluorescence imaging, higher = more signal.
The nature of test [6]: inhibitors of hydroxyurea-induced Chk1 phosphorylation, primary screen, imaging, HeLa, phospho-Chk1 nuclear intensity (AID 1187). The settings on record: hydroxyurea-induced phospho-Chk1 immunofluorescence imaging, higher = more signal.

Sequence of Homeobox protein Hox-A13 (Mus musculus) (Q62424 whole entry, looked up): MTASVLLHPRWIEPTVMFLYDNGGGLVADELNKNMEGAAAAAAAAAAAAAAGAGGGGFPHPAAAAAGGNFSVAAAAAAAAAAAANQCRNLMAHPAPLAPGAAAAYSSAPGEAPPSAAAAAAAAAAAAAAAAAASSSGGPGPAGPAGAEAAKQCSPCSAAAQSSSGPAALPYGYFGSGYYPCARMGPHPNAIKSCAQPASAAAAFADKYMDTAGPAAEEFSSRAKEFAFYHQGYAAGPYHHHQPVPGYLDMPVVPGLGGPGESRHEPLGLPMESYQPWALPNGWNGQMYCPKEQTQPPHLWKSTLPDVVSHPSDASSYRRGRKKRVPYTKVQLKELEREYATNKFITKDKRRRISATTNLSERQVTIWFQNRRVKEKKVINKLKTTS

Consider `CC(C)C(CO)N1C(=O)[C@@H]2C3C(=O)OCCC/C=C\[C@H]3OC23C=CCN(c2ccc4ccccc4c2)C(=O)[C@@H]13` (stereo not given in full), for which the composite z-score in test [1] was 0.0076 (inactive); in test [2] it was 0.0118. The z-score in test [3] was 0.674; in test [4] it was -6.34 (inactive); in test [5], 0.467 (inactive); in test [6], 0.516 (inactive).
On to `C=C[C@H]1C(C(=O)OCC)=CC[C@@H](c2ccccc2)N1S(=O)(=O)c1ccc(C)cc1`, for which the composite z-score in test [1] was 0.413 (inactive); in test [2], 0.635. Further, the z-score in test [3] was -1.89; in test [4] it was -2.34 (inactive); in test [5] it was -0.229 (inactive); in test [6], -0.732 (inactive).
`CC(C)N1C(=O)c2ccccc2[C@@H](C(=O)NCCN2CCOCC2)[C@@H]1c1ccc(CO)cc1`: the composite z-score is 0.122 (inactive) in test [1] and 0.0961 in test [2]. The z-score was -0.22 in test [3], -4.17 (inactive) in test [4], -0.0809 (inactive) in test [5] and -0.264 (inactive) in test [6].
As to `C=CCNC(=O)[C@@H]1[C@H]2C(=O)O[C@H](c3ccccc3)[C@H](c3ccccc3)N2[C@H](c2ccccc2OCCO)[C@@]12C(=O)Nc1ccc(C#CCCO)cc12`, the composite z-score in test [1] is 0.712 (inactive); in test [2], 0.596. The z-score was -2.22 in test [3], -3.84 (inactive) in test [4], -0.38 (inactive) in test [5] and -0.262 (inactive) in test [6].
`COCCOC(=O)N1C(=O)[C@@]2(c3cc(C#CCCO)ccc31)[C@H](C(=O)Nc1nc3ccccc3s1)[C@H]1C(=O)O[C@H](c3ccccc3)[C@H](c3ccccc3)N1[C@@H]2c1ccc(O)cc1`: the values for the composite z-score in test [1] and in test [2] were 3.02 (inactive) and 0.765, respectively. The z-score was -1.45 in test [3], -3.01 (inactive) in test [4], -0.225 (inactive) in test [5] and -0.445 (inactive) in test [6].
Consider `OCCCC1=CC(c2ccc(CN3CCCC3)cc2)N(Cc2cc3c(cc2Br)OCO3)CC1` (stereo not given), for which the composite z-score in test [1] was -0.265 (inactive); in test [2], -0.3. For the same compound, the z-score is -3.05 in test [3], -2.68 (inactive) in test [4], 0.905 (inactive) in test [5] and 0.629 (inactive) in test [6].
Regarding `[N-]=[N+]=Nc1ccccc1C[C@@]1(C(N)=O)N=C(c2ccc(OCCCO)cc2)O[C@@H]1c1ccccc1N=[N+]=[N-]`, the composite z-score is 1.28 (inactive) in test [1] and 0.763 in test [2]. The z-score is -2.67 in test [3], -5.05 (inactive) in test [4], -0.0618 (inactive) in test [5] and 0.233 (inactive) in test [6].
Consider `COC(=O)C/C=C/C[C@]1(O)C(=O)N(C)c2ccccc21`, for which the composite z-score in test [1] is 0.0625 (inactive); in test [2] it was 0.804. Also, the z-score in test [3] was -0.306; in test [4] it was -1.32 (inactive); in test [5], -0.866 (inactive); in test [6] it was -0.467 (inactive).
In the case of `COCC(=C=CC[C@H](O)c1ccc(CO)o1)CCO`, the composite z-score is -0.224 (inactive) in test [1] and 0.297 in test [2]. Further, the z-score is 1.08 in test [3], -3.75 (inactive) in test [4], 0.625 (inactive) in test [5] and 0.295 (inactive) in test [6].
For `CCOC(=O)C1=C[C@@H](C(C)C)N(S(=O)(=O)c2ccc(C)cc2)[C@H]1c1ccc(C(F)(F)F)cc1`, the composite z-score was 0.438 (inactive) in test [1] and 0.555 in test [2]. Also, the z-score in test [3] was -1.88; in test [4], -0.498 (inactive); in test [5], 0.389 (inactive); in test [6], 0.112 (inactive).
Take `CS(=O)(=O)CCOC(=O)C1=CC(CCCO)=CC(c2ccc(CN3CCCC3)cc2)N(Cc2sc3ccccc3c2Cl)C=C1C(=O)OCCS(C)(=O)=O` (stereo not given): the composite z-score in test [1] is 0.814 (inactive); in test [2] it was 0.746. Moreover, the z-score in test [3] was -3.03; in test [4] it was 1.07 (inactive); in test [5], 0.316 (inactive); in test [6], 0.969 (inactive).
`NC(=O)[C@@]1(Cc2ccccc2)COC(c2ccc(OCCCO)cc2)=N1`: the values for the composite z-score in test [1] and in test [2] were 0.198 (inactive) and -0.959, respectively. For the same compound, the z-score is 0.0597 in test [3], -2.25 (inactive) in test [4], 0.279 (inactive) in test [5] and 0.382 (inactive) in test [6].
`CCCC=C(CCC)[C@@H](NS(=O)(=O)CC12CCC(CC1=O)C2(C)C)c1ccc(C(=O)OC)cc1` (stereo not given in full): the composite z-score in test [1] is -0.341 (inactive); in test [2], 0.316. Besides, the z-score is -0.384 in test [3], -2.11 (inactive) in test [4], -0.225 (inactive) in test [5] and -0.276 (inactive) in test [6].
Turning to `CCCCC(CC)C(O)C1C=CC2C(=O)N(C)C(=O)C2N1Nc1ccccc1` (stereo not given), the composite z-score in test [1] is -0.12 (inactive); in test [2] it was 0.298. For the same compound, the z-score in test [3] is 0.537; in test [4], -4.08 (inactive); in test [5], 0.168 (inactive); in test [6] it was -0.174 (inactive).
For `COC(=O)[C@@]1(Cc2ccc(OC)cc2)[C@H]2c3cc(C(=O)N(C)C)n(Cc4ccc(OC(F)(F)F)cc4)c3C[C@H]2CN1C(=O)c1ccccc1`, the composite z-score is -0.202 (inactive) in test [1] and 0.112 in test [2]. In addition, the z-score in test [3] was -1.42; in test [4] it was -5.65 (inactive); in test [5], 0.154 (inactive); in test [6] it was -0.666 (inactive).
